# Screening results from PubChem.
# Shown are actives, neighbours in structure and some others; about 1.5% of the full set was active somewhere.
# APE1 inh-1: APE1 (human) endonuclease inhibition; P27695; recombinant APE1, TAMRA/BHQ-2 abasic DNA cleavage fluorescence; Potency, µM (highest dose often 65.8 µM), without a hit: top-dose activity change, negative = inhibition, most hits filed as inhibitors; actives 0.35% (n = 350,000); AID 2517;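 further: potency means the concentration at half of the fitted maximal effect; plate controls were vehicle for no effect and reference inhibitor for full effect; nearly all actives have a fitted effect of over 55% in size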
# Target sequence (P27695 whole entry, looked up): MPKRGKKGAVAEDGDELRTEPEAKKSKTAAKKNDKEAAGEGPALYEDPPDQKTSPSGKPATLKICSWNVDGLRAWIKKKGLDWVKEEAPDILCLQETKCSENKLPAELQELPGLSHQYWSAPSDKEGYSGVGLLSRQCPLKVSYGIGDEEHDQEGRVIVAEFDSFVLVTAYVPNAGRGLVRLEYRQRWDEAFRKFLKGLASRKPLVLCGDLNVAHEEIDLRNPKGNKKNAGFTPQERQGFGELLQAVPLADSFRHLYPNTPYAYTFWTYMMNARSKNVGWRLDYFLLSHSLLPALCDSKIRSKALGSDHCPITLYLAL
#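 Compound pre-exposure to 0.75 nM APE1, 15 min at ambient temperature. Reaction initiated with 50 nM TAMRA/BHQ-2 THF substrate, read immediately in kinetic mode, 525 nm excitation, 598 nm emission.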
# BLM inh-1: inhibitors of human Bloom syndrome helicase BLM; P54132; recombinant BLM DNA unwinding, fluorescence dequenching; Potency, µM (highest dose often 56.1 µM), inactives show top-dose activity change, negative = inhibition, usual class: inhibitors; actives 0.2% (n = 350,000); AID 2528;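 further: potency means the concentration at half of the fitted maximal effect; plate controls were vehicle for no effect and no enzyme for full effect; nearly all actives have a fitted effect of over 35% in size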
# PI5P4K alpha inh: inhibitors of human PI5P4K alpha | P48426 | PI5P4Kalpha enzyme, ADP-Glo luminescence, 60 min; active compounds read low | max response, % | actives 1.2% (n = 330,000) | AID 652105; active means max response of -50% or lower; inconclusive means between -30% and -50%; inactive means -30% or higher; further: value at the top dose of about 77 µM; on the % scale 0 is the no-effect control and ±100 the full control effect
#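 Human PI5P4Kalpha with substrate in 0.038 M HEPES pH 7.4, 0.28 mM EGTA, 0.1% CHAPS, 5% DMSO; reaction started with 5 microM ATP (final), 60 min at room temperature. ADP formed read by ADP-Glo luminescence.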
# FEN1 inh-1: human FEN1 inhibition; Recombinant FEN1 flap cleavage, fluorescence, 15 min; Potency, µM (titrated, usually from 114 µM), for the others: at the highest dose activity change, negative = inhibition, most hits filed as inhibitors; actives 0.35% (n = 390,000); further: potency means the concentration at half of the fitted maximal effect; on the % scale 0 is the no-effect control and ±100 the full control effect; nearly all actives have a fitted effect of over 65% in size
#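 Nuclease activity of 10 nM FEN1 was measured after 15 min of room-temperature exposure to titrated compounds, by adding 50 nM flap substrate and reading plates at 0 and 15 min.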
# RECQ1 inh-1: inhibitors of human RECQ1 DNA helicase | RECQ1 DNA unwinding, red fluorescence kinetic read | Potency, µM (titrated, usually from 57.3 µM), for inactives: top-dose activity, negative = inhibition, hits mostly inhibitors | actives 0.54% (n = 240,000);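 further: potency means the concentration at half of the fitted maximal effect; plate controls were vehicle for no effect and no enzyme for full effect; nearly all actives have a fitted effect of over 30% in size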
#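 50 nM RECQ1T1 preincubated 15 min with compound in Tris pH 8.0 buffer with MgCl2, DTT, Tween-20 and 2.5 ug/ml poly(dI-dC); started with 200 nM TAMRA/BHQ-2 forked duplex and 2 mM ATP. Unwinding read as fluorescence (525/598 nm), two reads 2 h apart.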
# GCN5L2 inh: blocks human GCN5L2 histone acetyltransferase. Q92830. GCN5L2 HAT assay, ThioGlo1 CoA-SH fluorescence. Potency, µM (titrated, usually from 58.9 µM), without a hit: at the top dose activity change, negative = inhibition, most hits filed as inhibitors. actives 0.21% (n = 390,000). AID 504327; further: potency means the concentration at half of the fitted maximal effect; on the % scale 0 is the no-effect control and ±100 the full control effect
#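 qHTS, 1536-well. 20nM enzyme, pH 7.5 HEPES/EDTA/Tween-20 buffer; 15 min compound preinc., RT. Start: 75uM H3(1-25), 70uM AcCoA, 50uM ThioGlo1. Read Ex340/Em540 at t=0 (autofluorescence flag) and t=20 min.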
# APE1 dye cs: counter-screen for APE1 inhibitors: DNA dye displacement; shares compounds with APE1 inh-1; DNA fluorescent dye displacement counterscreen, fluorescence; Potency, µM (doses to about 28.5 µM), inactives show at the top dose activity change, negative = inhibition, hits mostly inhibitors; actives 7% (n = 480); AID 2564;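 further: loss of thiazole orange fluorescence as the dye is displaced from duplex DNA; potency means the concentration at half of the fitted maximal effect; 0% = ThO with dsDNA and no compound and -100% = ThO without dsDNA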
# EndoIV counter: Endo IV (E. coli) inhibition counter-screen | shares compounds with APE1 inh-1 | E. coli Endo IV, fluorogenic AP-site DNA cleavage | Potency, µM (series often up to 27.1 µM), without a hit: at the highest dose activity change, negative = inhibition, actives largely listed as inhibitors | actives 4% (n = 560) | AID 2565;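 further: potency means the concentration at half of the fitted maximal effect; plate controls were uninhibited enzyme wells for no effect and no enzyme buffer wells for full effect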
# APE1 inh-2: confirmation of inhibitors of human APE1 endonuclease; purified APE1, fluorogenic abasic-site DNA cleavage; actives 44% (n = 750); shares compounds with APE1 inh-1; Potency, µM (series often up to 57.1 µM), inactives show at the top dose activity change, negative = inhibition, actives largely listed as inhibitors; further: potency means the concentration at half of the fitted maximal effect; on the % scale 0 is the no-effect control and ±100 the full control effect; nearly all actives have a fitted effect of over 30% in size
# APE1 FP inh: APE1 (human) DNA binding inhibition, fluorescence polarization. APE1 binding to TAMRA-labelled double-stranded DNA, fluorescence polarization displacement. Potency, µM (highest dose often 28.5 µM), for inactives: at the top dose activity, negative = inhibition, hits mostly inhibitors. shares compounds with APE1 inh-1. actives 7% (n = 480); further: potency means the concentration at half of the fitted maximal effect; on the % scale 0 is the no-effect control and ±100 the full control effect
# BLM inh-2: confirmation of inhibitors of human Bloom syndrome helicase BLM. shares compounds with BLM inh-1. BLM DNA unwinding, fluorescence quenching, biochemical. Potency, µM, for the others: max response, negative = inhibition, hits mostly inhibitors. actives 40% (n = 220). AID 2585;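 further: strand separation dequenches TAMRA so unwinding raises red fluorescence; potency means the concentration at half of the fitted maximal effect; series mostly up to about 69 µM; on the % scale 0 is the no-effect control and ±100 the full control effect; nearly all actives have a fitted effect of over 45% in size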
# RECQ1 inh conf: confirmation of human RECQ1 helicase inhibitors | shares compounds with RECQ1 inh-1 | RECQ1 helicase DNA unwinding, fluorescence | Potency, µM (doses to about 229 µM), for the others: at the top dose activity change, negative = inhibition, hits mostly inhibitors | actives 28% (n = 610); further: potency means the concentration at half of the fitted maximal effect; on the % scale 0 is the no-effect control and ±100 the full control effect; nearly all actives have a fitted effect of over 45% in size
# RECQ1 ADP FP: displaces ADP in a fluorescence polarization counter-screen for RECQ1 hits. shares compounds with RECQ1 inh-1. ADP fluorescence polarization displacement counterscreen. Potency, µM (top dose mostly 228 µM), inactives show at the highest dose activity change, negative = inhibition, actives largely listed as inhibitors. actives 27% (n = 530). AID 2711; further: potency means the concentration at half of the fitted maximal effect; on the % scale 0 is the no-effect control and ±100 the full control effect; nearly all actives have a fitted effect of over 45% in size
# RECQ1 inh-2: confirmation of human RECQ1 helicase inhibitors; recombinant RECQ1 DNA unwinding, red fluorescence; shares compounds with RECQ1 inh-1; actives 15% (n = 1,100); Potency, µM (doses to about 119 µM), without a hit: at the top dose activity, negative = inhibition, most hits filed as inhibitors; further: potency means the concentration at half of the fitted maximal effect; on the % scale 0 is the no-effect control and ±100 the full control effect; nearly all actives have a fitted effect of over 50% in size
# FEN1 inh-2: confirmation of human FEN1 inhibitors; shares compounds with FEN1 inh-1; FEN1 flap cleavage, TAMRA/BHQ2 fluorogenic DNA substrate; Potency, µM, usual class: inhibitors; actives 79% (n = 880); AID 720498; further: potency means the concentration at half of the fitted maximal effect; nearly all actives have a fitted effect of over 60% in size
# * hit, by the source's call; ? = inconclusive; nt = no result given; ! = repeats disagree; [ ] = dose if it differs, or a comment. Unless noted, the call rests on the fitted dose curve; in most records, active means well fitted curve in the direction sought with a large enough effect; inconclusive means small, poorly fitted or top-dose-only effect, or another doubt; inactive means no such curve, though single readings can be large; an effect the other way counts as inactive or inconclusive.
SMILES,APE1 inh-1,BLM inh-1,PI5P4K alpha inh,FEN1 inh-1,RECQ1 inh-1,GCN5L2 inh,BLM inh-2,others
CC[C@@]1(O)C(=O)OCc2c1cc1n(c2=O)Cc2cc3c(O)cccc3nc2-1,?,-17%,nt,nt,?,?,nt,RECQ1 inh-2=?
CCOC(=O)c1c(NC(=O)c2c(N)n(CCCOC)c3nc4ccccc4nc23)sc2c1CCCC2,2%,4µM*,nt,3%,-6%,0%,-11%,
CC(C)OCCCNC(=O)c1c(N)n(CC2CCCO2)c2nc3ccccc3nc12 (configuration not stated),-7%,5µM*,nt,-11%,-12%,?,-11%,
NCCc1cc(O)c(O)cc1O,0.4µM*,?,-76*,25µM*,8.9µM*,?,nt,APE1 dye cs=?;EndoIV counter=-14%[57.1 µM];APE1 inh-2=?;APE1 FP inh=28µM*!;RECQ1 inh conf=126µM*;RECQ1 ADP FP=100µM*;FEN1 inh-2=?
CCN(CC)c1ccc(/C=C2\C(=O)NC(=S)N(C)C2=O)o1,16%,-1%,-3,5%,-13%,-2%,nt,
CC1=NCCc2c1[nH]c1cc(O)ccc21,?,40µM*!,-3,?,?,?,-2%,
Clc1cnc(Oc2ccc(Oc3ncc(Cl)cc3Cl)cc2)c(Cl)c1,-8%,-2%,nt,-5%,-7%,-12%,nt,EndoIV counter=-1%[57.1 µM];APE1 inh-2=-11%
C=CC[C@]1(O)CC[C@H]2[C@@H]3CCC4=CCCC[C@@H]4[C@H]3CC[C@@]21C,6%,nt,nt,nt,nt,nt,nt,
Cc1cccn2c(=O)cc(COc3cccc(NC(=O)COc4ccc(F)cc4)c3)nc12,nt,14µM*,nt,-10%,nt,-1%,?,
O=C(Nc1cc(C(F)(F)F)cc(C(F)(F)F)c1)c1cc(Cl)ccc1O,-9%,-22%,nt,nt,-16%,?,nt,
